Bioassay records (PubChem)
PINK1 expr mod: changes PINK1 expression. PINK1 immunofluorescence, high-content cytometry, 24 h. Potency, µM (doses to about 76.6 µM), for inactives: top-dose activation (PINK1 increase), actives largely listed as activators. actives 0.2% (n = 410,000); active = well fitted activation curve with a large enough effect; inconclusive = small, poorly fitted or top-dose-only effect; cell line not stated here; note: % of control where 0% means no effect; nearly all actives have a fitted effect of over 65% in size
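Measures PINK1 amount and localization on or inside mitochondria by immunofluorescence. Stable cells get compounds at 5 concentrations for 24 hours before fixation and staining; CCCP controls included.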
Epigenetic reg: regulators of epigenetic silencing causing reporter derepression in mouse cells; murine LDR cells, GFP reporter derepression, 30 h; Potency, µM (top dose mostly 53.9 µM), for inactives: at the highest dose GFP activation, most hits filed as activators; actives 0.2% (n = 280,000); note: % of control where 0% means no effect; nearly all actives have a fitted effect of over 60% in size
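Readout is the number of GFP-expressing murine LDR cells, counted by cytometry following washing. Cells were treated with compound for 30 h at 37 C; the stably integrated CMV-GFP locus is normally silent.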
Sfp PPTase inh: blocks B. subtilis Sfp PPTase activity; Q9F4F7; Biochemical Sfp PPTase activity, qHTS; Potency, µM, without a hit: largest response in the series, negative = inhibition, actives largely listed as inhibitors; actives 3.5% (n = 310,000);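 note: the enzyme is Sfp with the accession as filed and its product quenches rhodamine fluorescence; 0% = enzyme reaction without inhibitor and -100% = no enzyme wells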
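Reaction rates are the 30-min fluorescence difference (ex 525, em 598 nm) in wells containing 15 nM Sfp, 5 uM rhodamine-CoA and 12.5 uM BHQ-2-YbbR at pH 7.6 with 10 mM MgCl2.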
Gal4-VP16 FLuc: Gal4-VP16 reporter inhibition counter-screen; Drosophila S2 Gal4-VP16 UAS-luciferase, luminescence, 20 h; Potency, µM (highest dose often 53.6 µM), inactives show top-dose activity, negative = inhibition, usual class: inhibitors; actives 3.5% (n = 310,000); AID 2546;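 note: Gal4-VP16 expression switched on by copper sulfate through the metallothionein promoter; % is set by controls: 0 for no effect and ±100 for the full control effect; nearly all actives have a fitted effect of over 50% in size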
RORgamma inh: blocks mouse ROR gamma transcriptional activity; P51450; Drosophila S2 Gal4-RORgamma UAS-luciferase reporter, 20 h; Potency, µM (highest dose often 53.6 µM), for the others: at the top dose activity change, negative = inhibition, most hits filed as inhibitors; actives 5.4% (n = 310,000); AID 2551; note: % is set by controls: 0 for no effect and ±100 for the full control effect; nearly all actives have a fitted effect of over 60% in size
Target sequence (P51450 whole entry, looked up, the tested form may be a part): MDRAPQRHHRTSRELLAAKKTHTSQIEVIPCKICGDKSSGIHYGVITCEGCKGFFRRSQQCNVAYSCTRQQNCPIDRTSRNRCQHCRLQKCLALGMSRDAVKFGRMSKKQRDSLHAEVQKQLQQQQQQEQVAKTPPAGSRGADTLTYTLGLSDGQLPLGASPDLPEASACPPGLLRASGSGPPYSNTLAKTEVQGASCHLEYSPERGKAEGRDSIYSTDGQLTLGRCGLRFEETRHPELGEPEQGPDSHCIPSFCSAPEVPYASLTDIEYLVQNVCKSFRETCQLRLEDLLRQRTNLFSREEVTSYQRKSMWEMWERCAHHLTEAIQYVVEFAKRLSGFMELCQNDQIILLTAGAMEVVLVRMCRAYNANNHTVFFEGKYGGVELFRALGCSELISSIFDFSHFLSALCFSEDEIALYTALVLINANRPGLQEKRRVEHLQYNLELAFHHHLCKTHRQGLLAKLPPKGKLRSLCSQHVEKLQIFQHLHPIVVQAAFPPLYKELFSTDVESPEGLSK
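Drosophila S2 cells stably expressing Gal4-DBD/mouse RORγ fusion under metallothionein promoter plus UAS-luciferase; compound 1 h, then 700 uM CuSO4 induction for 20 h at ambient temperature; inhibition read as reduced luminescence.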
ClpP mod: qHTS Assay for Activators of ClpP; AID 651965, 2013; Potency, µM (highest dose often 57.5 µM), without a hit: top-dose activity change, negative = active; actives 1.9% (n = 340,000); purified B. subtilis ClpP, FRET peptide cleavage, 20 min; ATP-dependent Clp protease proteolytic subunit (Bacillus subtilis (strain 168)), P80244; active = well fitted falling curve with a large enough effect; inconclusive = small, poorly fitted or top-dose-only effect; inactive = no such curve, though single readings can be large or run the other way; note: the source files actives as falling curves though it sought activators and does not explain the sign; nearly all actives have a fitted effect of over 65% in size
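FRET quenching reversal measured ClpP activation: 10 microg/mL B. subtilis ClpP at pH 8 with the FRET-FV decapeptide, read at 430 nm after 320 nm excitation. The 20-min minus 0-min signal was scaled between DMSO/no-enzyme wells and ADEP (5.8 microM final).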
* marks the source's active call; other numbers are inactive results; u = inconclusive; x = no result shown; [ ] = dose if it differs, or a comment. Most compounds without a hit are left out; they make up all but 8.1% or so of the library. Unless noted, calls come from the whole dose curve; as a rule, active = well fitted curve in the direction sought with a large enough effect; inconclusive = small, poorly fitted or top-dose-only effect, or another doubt; inactive = no such curve, though single readings can be large; an effect the other way counts as inactive or inconclusive. Potency is the fitted concentration of half-maximal effect.

SMILES | PINK1 expr mod | Epigenetic reg | Sfp PPTase inh | Gal4-VP16 FLuc | RORgamma inh | ClpP mod
Cc1ccccc1C(=O)O/N=C(\N)c1ccccc1 | -0.3% | x | u | 10µM* | 7.08µM* | 0.7%
CCCSc1nnc(NC(=O)c2nc(SC)ncc2Cl)s1 | -5.1%[38.3 µM] | -0.2% | 0.5% | -38.6% | 12.6µM* | 1.1%
COCCNc1nc(NCCOc2ccccc2Cl)c2sc(-c3ccccc3)cc2n1 | 25.6% | x | x | x | x | -26.8%
COc1ccc(-c2cc(C(=O)N3CCCCCC3)c3ccccc3n2)c(OC)c1 | 0.0% | x | 39.8µM* | 1.2% | -1.3% | 3.2%
CCCCCC/C=C/c1ccc(C2C3C=CCC(C)C3C(=O)N2Cc2ccccc2)c(F)c1 (centres undefined) | x | x | 5.1% | -0.6% | -18.7% | x
O=C(Oc1ccccc1)n1c(=O)oc2ccc(Cl)cc21 | x | -2.6% | x | x | x | x
N#Cc1cccc(-c2cncnc2NCc2cccnc2)c1 | 0.6% | x | -1.6% | 2.7% | 28.3% | x
CC(C)c1ccc(Nc2c(-c3ccc(N(C)C)cc3)nc3cnccn23)cc1 | -0.3% | u | x | x | x | -5.0%
O=C(CSc1nccn1-c1ccc(Cl)cc1)Nc1cccc2ccccc12 | 19.7% | 1.1% | x | x | x | -0.2%
Cc1ccccc1NC(=O)CN1C(=O)S/C(=C/c2cccnc2)C1=O | -0.3% | x | -11.0% | -7.2% | u | -7.3%
Cn1c(Cc2ccccc2)nnc1SCC(=O)c1ccc(Br)s1 | 2.9% | u | 20µM* | u | u | -0.3%
CCOC(=O)c1c(NC(=S)NC(=O)c2cnn(CC)c2)sc2c1CCC(C)C2 (centres undefined) | 4.4% | -0.4% | -4.8% | -5.6% | 11.2µM* | 0.2%
Cc1ccc(C)c2c1NC(C(=O)O)C1CC=CC21 (centres undefined) | -0.1% | x | x | x | x | -17.6%
Cc1cc(C(=O)NNC(=S)NCc2ccccc2)no1 | -0.8% | x | 16.0% | x | x | -1.3%
Cc1cc(C)c(S(=O)(=O)Nc2cc(SCC(=O)O)c(O)c3ccccc23)cc1C | 3.1% | 0.0% | 8.91µM* | u | 11.2µM* | 0.4%
CC(NC(=O)/C(C#N)=C/c1ccc([N+](=O)[O-])o1)c1ccccc1 (centres undefined) | 3.0% | x | -18.3% | 2.51µM* | 5.01µM* | -1.5%
Cn1cc(Cl)c(C(=O)NNC(=S)NCc2ccco2)n1 | -2.7% | -1.5% | 56.2µM* | -4.2% | 19.7% | -0.6%
Cc1cccc(OCCOCCSc2ncccn2)c1 | 1.7% | -1.0% | 7.7% | 18.9% | u | -0.8%
CCOc1ccc(-c2nn(-c3ccccc3)cc2C2NC(=O)NC(C)=C2C(=O)OC(C)C)cc1C (centres undefined) | -5.2% | -0.3% | x | x | x | -1.2%
CC(C)(C)c1ccc(-c2nc3cc(NC(=O)c4cccc(Br)c4)ccc3o2)cc1 | 0.2% | 0.8% | x | x | x | -0.9%
O=C(NC1CCCC1)c1cc(COc2ccc3ncccc3c2)on1 | 0.2% | 0.1% | 14.7% | 5.01µM* | u | -9.2%
COc1ccc2c(c1)CC/C(=C\c1ccc(OC)c(Cn3nc(C)cc3C)c1)C2=O | -1.0% | -1.0% | 35.5µM* | -28.3% | u | -4.8%
COC(=O)c1c(C(=O)c2ccc(Br)cc2)n(C)c2ccccc12 | 6.4% | x | x | x | x | -6.6%
CCOc1ccc(-n2c(SCC(=O)N3CCOCC3)nc3c([nH]c4ccccc43)c2=O)cc1 | -4.1% | 0.0% | x | x | x | -5.6%
C/C(=N\NC(=O)c1ccc(CN2CCc3ccccc3C2)cc1)c1ccccc1O | -0.8% | -0.1% | 9.7% | 2.51µM* | 0.891µM* | x
